PNC inhibitor = perinucleolar compartment assembly inhibition; PC3M PTB-GFP, PNC prevalence imaging, 16 h; hits give low values; activity change (PNC), negative = inhibition, % at 10 µM; hit rate 3.1% among 140,000; AID 2417;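 active = readout at or below -70, meaning at least 70% loss of cells showing the perinucleolar compartment, a nuclear body marking cancer cells; inconclusive = readout between -30 and a set limit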;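 note: plate controls were DMSO wells for no effect and camptothecin positive control wells for full effect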
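Read-out is percentage of cells bearing a perinucleolar compartment, from automated 20x imaging of fixed, Hoechst-stained PC3M PTB-GFP cells. Cells were seeded 4 h, then exposed 16 h to compound (23 nl of library stock) in duplicate plates.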
15-hLO-2 inh = blocks human 15-lipoxygenase 2 activity. hit rate 0.56% among 110,000. Potency, µM (highest dose often 57.1 µM), for inactives: top-dose activity change, negative = inhibition, hits mostly inhibitors. purified 15hLO-2, xylenol orange hydroperoxide absorbance. O15296; note: potency is the fitted concentration of half-maximal effect; nearly all actives have a fitted effect of over 60% in size
Target sequence (O15296 whole entry, looked up): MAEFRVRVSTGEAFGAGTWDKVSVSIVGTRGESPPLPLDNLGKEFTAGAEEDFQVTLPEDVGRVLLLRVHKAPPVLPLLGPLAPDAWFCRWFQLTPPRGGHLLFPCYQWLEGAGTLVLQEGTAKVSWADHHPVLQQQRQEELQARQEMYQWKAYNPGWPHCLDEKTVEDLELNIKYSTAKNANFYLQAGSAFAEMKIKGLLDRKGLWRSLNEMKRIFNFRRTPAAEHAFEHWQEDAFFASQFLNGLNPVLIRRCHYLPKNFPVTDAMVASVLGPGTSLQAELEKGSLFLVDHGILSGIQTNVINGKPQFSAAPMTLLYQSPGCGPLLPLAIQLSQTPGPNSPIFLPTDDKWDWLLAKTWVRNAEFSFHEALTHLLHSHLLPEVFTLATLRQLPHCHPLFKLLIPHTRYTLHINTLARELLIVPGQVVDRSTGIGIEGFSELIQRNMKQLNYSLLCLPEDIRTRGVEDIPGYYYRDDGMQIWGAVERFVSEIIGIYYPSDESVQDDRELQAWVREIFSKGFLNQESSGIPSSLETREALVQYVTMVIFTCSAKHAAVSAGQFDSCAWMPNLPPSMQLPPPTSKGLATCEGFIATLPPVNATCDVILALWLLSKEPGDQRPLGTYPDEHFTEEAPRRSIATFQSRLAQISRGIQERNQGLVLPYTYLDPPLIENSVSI
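Purified human 15hLO-2 (50 nM) preincubated 15 min with compound, then 45 uM arachidonic acid for 90 min at RT in 25 mM Hepes pH 7.5, 0.01% Triton X-100. Hydroperoxide detected by Fe-xylenol orange; 573/405 nm absorbance ratio.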
ALOX12 inhib = blocks human 12-lipoxygenase activity | P18054 | purified 12-hLO, xylenol orange hydroperoxide absorbance | Potency, µM (highest dose often 57.1 µM), for the others: top-dose activity change, negative = inhibition, actives largely listed as inhibitors | hit rate 0.12% among 150,000; note: potency is the fitted concentration of half-maximal effect; nearly all actives have a fitted effect of over 55% in size
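Purified human 12hLO (150 nM), preincubated 15 min with compound, then 40 uM arachidonic acid for 30 min, room temperature, Hepes pH 7.0 with 0.01% Triton X-100. Hydroperoxide detected by ferrous iron/xylenol orange; 573/405 nm absorbance ratio gives reaction progress.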
* = called active by the depositor; ? = inconclusive; · = no result shown; [ ] = remark or other dose. In the library only some 3.2% were active in any assay of this set; here they are far more common. Unless noted, calls come from the whole dose curve; as a rule, active = well fitted curve in the direction sought with a large enough effect; inconclusive = small, poorly fitted or top-dose-only effect, or another doubt; inactive = no such curve, though single readings can be large; an effect the other way counts as inactive or inconclusive. Unless noted, % is set by controls: 0 for no effect and ±100 for the full control effect.

SMILES	PNC inhibitor	15-hLO-2 inh	ALOX12 inhib
CCCOc1ccc(Br)cc1-c1cc(-c2ccc(Cl)cc2)[nH]c1-c1ccncc1	·	-6%	4%
Cc1ccc(Cn2nnnc2CN2CCC(O)(c3ccccc3F)CC2)cc1	-100*	·	-17%
Cc1cccc(C)c1OCc1nnc2c3cnn(C)c3ncn12	-22	3%	-3%
COc1ccccc1CNC(=S)NC1CCCC1	2	·	-11%
Cc1cccn2c(/C=N/OCc3cccc(F)c3)c(-c3ccc(Cl)cc3)nc12	36	-5%	-1%
O=C(O)CN1CCCC1=Nc1ccccc1	-11	1%	11%
COc1ccc(N2CCN(C(=S)Nc3cc(C)cc(C)c3)CC2)cc1	-106*	-14%	-6%
CCOC(=O)c1c(C)nc2ccc(Cl)cc2c1-c1ccccc1	-14	·	-1%
c1ccc(-c2nc3ccccc3nc2-c2ccccn2)nc1	-86*	1%	4%
COC(=O)c1ccc(/C=C(\C#N)C(=O)NC(C)c2ccccc2)cc1 (stereo unspecified)	-100*	·	-5%
Cc1c(O)nc(SCC(=O)Nc2ccc3c4c(cccc24)CC3)n(-c2ccccc2)c1=O	-113*	·	-4%
Cc1sc2nc(C(C)C)nc(SCC(=O)N3c4ccccc4CC3C)c2c1C (stereo unspecified)	-97*	·	-3%
Cc1cccnc1NC(=O)C1c2ccccc2Oc2ccccc21	2	·	-2%
CCOC(=O)Cc1csc(NC(=O)c2sc3nc4cc(C)ccc4cc3c2N)n1	-24	·	-12%
CCCC(=O)Nc1ccc(NC(=O)c2cccc(OC)c2)nc1	-18	-1%	-6%
O=C(NCC1CCCO1)C1CCC(=O)N1CCc1ccccc1 (stereo unspecified)	-102*	-3%	0%
CC(C)c1cc(C(F)(F)F)nc(NNc2nc(C(C)C)cc(C(F)(F)F)n2)n1	·	-8%[11.4 µM]	-2%[11.4 µM]
CSc1ccccc1OC1CCN(Cc2ccccc2)CC1	-109*	·	-5%
CC(/C=N/NC(=O)c1c(Br)cnn1C)=C\c1ccccc1	?	·	-1%
COc1ccc(CN(C)c2ncnc(N)n2)cc1	2	2%	0%
CC(NC(=S)N1CCOCC1)c1ccccc1 (stereo unspecified)	-121*	·	-1%
O=C1C2C3C=CC([C@@H]2C(=O)N1Cc1cccnc1)C31CC1 (stereo partly specified)	71	6%	1%
Fc1ccc(Nc2nc(-c3cccnc3)nc3ccccc23)cc1	·	5%	0%
CCSc1nnc(NC(=O)CSc2nnc(CNC(=O)c3ccccc3F)o2)s1	-124*	·	-1%
COCCn1c(SCC(=O)Nc2ccccc2C)nc2c(oc3ccccc32)c1=O	4	·	0%
SMILES	PNC inhibitor	15-hLO-2 inh	ALOX12 inhib
Cc1ccc(NCc2ccccc2OCc2ccccc2F)cc1	-18	5%	-7%
CCNc1ncc2nc(-c3cn(C)c4ccccc34)c(=O)n(CCC#N)c2n1	·	-9%	·
Cc1ccc(Cc2cnc(NC(=O)c3ccco3)s2)cc1	13	41%	5%
CCOC(=O)C1=NN(c2cccc(Cl)c2)C2=NC(C)=C(C(=O)OC)C(c3cccs3)N12 (stereo unspecified)	4	·	2%
CCOc1ccc(NS(=O)(=O)c2ccc3[nH]cc(C(=O)N(CC)CC)c(=O)c3c2)cc1	6	-1%	16µM*
COC(=O)c1ccc(COc2ccc(-c3nnn(CC(=O)NC(C)(C)C)n3)cc2)cc1	19	·	3%
CCOc1ccc(-c2cc(C(=O)N3CCN(C)CC3)c3ccccc3n2)cc1	23	-11%	-12%
CCC/C=N/NC(=O)c1[nH]c2c([N+](=O)[O-])cccc2c1C	-113*	·	-1%
Cc1cc(Nc2ccccc2F)n2ncnc2n1	?	-2%	-1%
C/C(=C/Cc1c(O)cc2oc(C)cc(=O)c2c1O)COC1OC(CO)C(O)C(O)C1O (stereo unspecified)	25	·	0%
CCN1C/C(=C/c2cccc([N+](=O)[O-])c2)C(=O)/C(=C/c2cccc([N+](=O)[O-])c2)C1	-123*	·	4%
CCN(CC)c1ccc2cc(C(N)=O)c(=O)oc2c1	-105*	·	-3%
CNC(=O)C(=O)NCC1OCCCN1S(=O)(=O)c1cccs1 (stereo unspecified)	17	·	1%
CC(CCc1ccccc1)NC(=O)CN1CCN(Cc2ccc(Cl)cc2)C1=O (stereo unspecified)	-13	9%	-9%
COc1ccccc1-c1coc2cc(O)ccc2c1=O	·	-6%	-4%
O=C(/C=C\c1ccc(O)cc1)c1ccc(O)cc1O	·	-19%	-10%
COc1ccc(CC(=O)Oc2cc(C)[nH]c(=O)c2[N+](=O)[O-])cc1	?	·	1%
CCCN(CC(=O)Nc1ccc(F)c(F)c1F)CC(=O)Nc1c(Cl)cccc1Cl	77	·	-10%
Cn1cccc1C(=O)N1CCC2(CC1)CN(C(=O)Nc1ccccc1)C2	·	0%	-2%
COc1ccc(S(=O)(=O)Nc2ccccc2C)cc1	?	-2%	1%
CCCC/C(O)=C1\C(=O)CC(C)(C)CC1=Nc1ccccc1OC	-28	-7%	-1%
Cc1ccc(NC(=O)CSc2nc(-c3ccco3)cc(C(F)(F)F)n2)cc1C	?	·	0%
CC(=O)N1CCC2(CC1)CCN(C(=O)Nc1cccc(F)c1)CC2	·	-6%	4%
CCOC(=O)C(C(=O)NCCCN1CCOCC1)C1CCCCC1 (stereo unspecified)	-100*	·	2%
CC(C)(C)c1cc[n+](-c2nc([O-])sc2C=O)cc1	-113*	·	-2%
SMILES	PNC inhibitor	15-hLO-2 inh	ALOX12 inhib
C=C[C@@]1(C)CC(=O)[C@@]2(O)[C@@]3(C)[C@@H](O)CCC(C)(C)[C@@H]3[C@H](O)[C@H](OC(C)=O)[C@@]2(C)O1	·	16%	2%
CCN1C(=O)c2cccc3c(S(=O)(=O)N(C(=O)c4ccncc4)c4ccc(OC)cc4)ccc1c23	-85*	·	0%
Nc1nc(N2CCCCC2)nc(N(c2ccccc2)c2ccccc2)n1	?	2%	-6%
COc1cccc(-c2nnn(CC(=O)O)n2)c1	-91*	3%	-6%
CC(=O)Nc1nc2c(c3c1c(=O)oc1ccccc13)CCCC2	?	1%	4%
CCc1cccc(CC)c1NC(=O)C1CN(S(=O)(=O)c2ccccc2)CCN1S(=O)(=O)c1ccccc1 (stereo unspecified)	-111*	·	-2%
COC1=C(OC)C(=O)C(C/C=C(\C)CC/C=C(\C)CC/C=C(\C)CC/C=C(\C)CC/C=C(\C)CC/C=C(\C)CC/C=C(\C)CC/C=C(\C)CC/C=C(\C)CCC=C(C)C)=C(C)C1=O	·	-9%[0.0915 µM]	-5%[0.00818 µM]
COc1ccc(-n2c(=O)c(-c3cccs3)nc3cnc(OC)nc32)cc1	·	-6%	·
CCCCCCCCCCCCCCCC(N)=O	·	·	-3%
COc1ccc(/C=N/N=C2\SC(CC(=O)O)C(=O)N2c2ccccc2)c(OC)c1 (stereo unspecified)	25	·	1%
CCc1c(O)c2c(c(O)c1C(C)=O)C(=O)c1c(cc(O)c(C(=O)O)c1C(=O)O)C2=O	·	16%[11.4 µM]	-19%[11.4 µM]
C=CCN1c2ccccc2[C@]23C[C@@H](C(=O)OC)N(S(=O)(=O)c4ccc(C)cc4)C2=NC(C(=O)OC)=C(C(=O)OC)[C@H]13	·	·	-1%[11.4 µM]

Compound activity: PubChem, National Center for Advancing Translational Sciences (NCATS)
